Screen size: about 86,000 compounds; about 1,200 (1.4%) were called active. The sample holds actives, similar compounds and a random draw of the others, so the mix is not that of the screen. Cut-off read from the data, not from the text of the source: active = activity above about 200%; inactive = the rest.
What follows are molecules tested against Estrogen receptor (Homo sapiens) (UniProt P03372) (assay: enhancers of ERα–SRC-1 coactivator binding, primary screen, biochemical, TR-FRET, ERα LBD, low estradiol (AID 639;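 note: binding measured in presence of low estradiol as agonist stimulus; 0% = peptide alone without receptor and 100% = receptor with peptide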)). Conditions: TR-FRET ERalpha-LBD/SRC-Cy5 coactivator binding, 2 h; at 25.6 µM; stronger effect = higher value; 100 = basal binding, no effect.
Chain of Estrogen receptor (Homo sapiens) (P03372 whole entry, looked up, the tested form may be a part): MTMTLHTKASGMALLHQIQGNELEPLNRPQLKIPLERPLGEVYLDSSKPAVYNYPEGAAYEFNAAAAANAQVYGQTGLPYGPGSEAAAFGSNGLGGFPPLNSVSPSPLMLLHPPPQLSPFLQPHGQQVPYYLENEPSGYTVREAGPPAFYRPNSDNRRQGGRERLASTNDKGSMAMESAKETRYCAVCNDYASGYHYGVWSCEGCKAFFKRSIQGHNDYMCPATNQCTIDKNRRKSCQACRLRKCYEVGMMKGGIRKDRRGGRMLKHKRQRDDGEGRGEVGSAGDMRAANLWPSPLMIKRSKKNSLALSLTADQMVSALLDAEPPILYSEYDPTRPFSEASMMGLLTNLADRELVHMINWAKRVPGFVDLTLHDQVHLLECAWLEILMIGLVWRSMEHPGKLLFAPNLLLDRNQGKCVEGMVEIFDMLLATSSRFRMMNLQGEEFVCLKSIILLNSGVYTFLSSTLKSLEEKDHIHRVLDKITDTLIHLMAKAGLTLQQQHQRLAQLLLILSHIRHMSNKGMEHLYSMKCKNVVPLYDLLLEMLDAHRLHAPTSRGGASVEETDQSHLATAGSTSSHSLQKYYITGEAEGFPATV

Coactivator binding (% of control), inactive:
C=CCn1c(SCc2c(C)noc2C)nc2sc3c(c2c1=O)CCC(C)C3 (stereo not given) 93.6%
O=C(Nc1nncs1)c1cccc(S(=O)(=O)N2CCCCC2)c1 91.9%
CC(C)N1C(=S)SC(C)(C)C1n1oc(=O)n(-c2ccc(Cl)c(Cl)c2)c1=O (stereo not given) 113%
O=C(Nc1ccc(Br)cc1)c1cccc(NC(=O)C2C3CC4OC(=O)C2C4C3)c1 (stereo not given) 115%
Cc1cc(NS(=O)(=O)c2ccccc2)no1 122%
COc1cc(-c2nc(-c3ccncc3)no2)cc(OC)c1OC 87.6%
Cc1cc(C)c2c(n1)nn1c(N3CCN(c4cccc(Cl)c4)CC3)cc(C)nc21 169%
CCOc1ccc(S(=O)(=O)NCC2CCCO2)cc1 (stereo not given) 97.5%
CCN(CC)C(=O)CSc1nnc(CNc2ccc(F)cc2)n1Cc1ccco1 86.8%
Cc1ccc(C)c(N2C(=O)CS/C2=N\NC(=O)c2ccccc2Cl)c1 102%
O=C(Nc1nc2cc3c(cc2s1)OCCO3)c1cccc(S(=O)(=O)N2CCOCC2)c1 122%
CC1CCCC(C)N1CCCNC(=O)c1cc2c(=O)n(C)c3ccccc3c2n1C (stereo not given) 74.4%
CCCNC(=S)N1CCC(NC(=O)C23CC4CC(CC(C4)C2)C3)CC1 108%
CCC(C)(C(=O)NC1CCCCC1)N(C)C(=O)c1ccc2c(c1)OCO2 (stereo not given) 107%
CCc1c(-c2ccccc2)nc(N)c(C#N)c1-c1cccs1 95.7%
CCOc1ccc(C(=O)NCCCN2CCCC2=O)cc1 96%
Cc1cc(C)n(C(=O)CCNC(=O)c2ccccc2Cl)n1 100%
CCOC(=O)NC(C(F)(F)F)(C(F)(F)F)P(=O)(c1ccccc1)c1ccccc1 95.9%
COc1ccc(-n2ncc3c(N4CCCc5ccccc54)ncnc32)cc1 97.2%
CC1(C)C2CCC13CS(=O)(=O)NC3C2 (stereo not given) 96.5%

Coactivator binding (% of control), active:
COc1ccc(-n2c(C)cc(C(=O)CSc3nnc(-c4cccs4)o3)c2C)cc1 201%
CCC(c1nnnn1C1CCCC1)N1CCN(C(=O)c2ccco2)CC1 (stereo not given) 240% [fluorescence artefact?]
O=C(NCc1ccco1)c1cccn2c(=O)c3cc(Br)ccc3nc12 232% [fluorescence artefact?]
Cc1cc(C)nc(-n2nc(C)cc2NC(=O)c2ccc(Br)o2)n1 427%
CC1Cc2ccccc2N1C(=O)CSc1nnc(-c2ccc(S(=O)(=O)N3CCCCC3)cc2)o1 (stereo not given) 304%

Reference: PubChem BioAssay AID639 (Emory University Molecular Libraries Screening Center, 2007)
